# Laboratory results taken from PubChem BioAssay AID720706 (Broad Institute, 2013).
# Screen size: about 350,000 compounds; about 5,500 (1.6%) were called active.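 How the source made its calls: active means significant combined selectivity score with lowered wild-type GFP, culture density cut under 30%, mutant RFP and density less affected; inactive means any of these conditions unmet.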 Only a selection was taken, and actives are over-represented in it overall.
# Assay: reduced GFP signal of wild-type E. coli, primary screen, bacterial rRNA inhibitor project, GFP/RFP fluorescence, OD600, single point (AID 720706)
# Conditions: E. coli WT GFP vs humanized-ribosome RFP mutants, 24 h; GFP signal change (wild-type ribosome): stronger effect = lower value, DMSO median 0, no signal -100; OD600 change: measured here: OD600 growth, DMSO median 0, no signal -100; RFP signal change: measured here: RFP humanized mutant strains, DMSO median 0, no signal -100, concentration not given here
SMILES,GFP signal change (wild-type ribosome),OD600 change,RFP signal change
CCn1c(O)c(N=NC(=O)c2cccc(S(=O)(=O)N3CCCCC3)c2)c2ccccc21,-23.6% (active),-16.1%,-4.79%
CC(C)NC(=O)N(C)C[C@H]1OCc2ccccc2-c2c(n(C)c3ccccc23)C(=O)N([C@H](C)CO)C[C@@H]1C,0.94% (inactive),5.88%,-4.42%
COc1ccc(/C=C2\SC(=S)N(CCC(=O)N3CCOCC3)C2=O)cc1OC,10.4% (inactive),16.7%,0.46%
COc1ccc(CNC(=O)COC(=O)c2ccc(C)c(S(=O)(=O)N3CCOCC3)c2)cc1OC,-1.36% (inactive),-0.45%,4.29%
COC(=O)[C@@H]1[C@@H](CO)[C@@H]2Cn3c(ccc(-c4ccccc4F)c3=O)[C@@H]2N1CC1CCOCC1,1.95% (inactive),-6.47%,6.87%
C/C=C/c1ccc([C@@H]2[C@H](CO)N(CC3CCCC3)C23CN(C(=O)CC2CC2)C3)cc1,-14.4% (inactive),-40%,32.6%
COc1ccc2oc(C(=O)NCC(Cc3ccccc3)N(C)C)c(C)c2c1 (centres undefined),0.609% (inactive),-7.21%,3.26%
CC(NC(=O)c1ccccc1)C(=O)OCC(=O)Nc1cccc(S(=O)(=O)N2CCCC2)c1 (centres undefined),-2.56% (inactive),4.84%,-0.0785%
O=C(NN=Cc1ccccc1O)NN=Cc1ccccc1O,-15.2% (inactive),-34.3%,-9.61%
COc1ccc(Cl)cc1NC(=O)NC(C)C(C)(C)C (centres undefined),-0.51% (inactive),1.25%,0.006%
COc1cccc(CNC(=O)[C@@H]2[C@@H](CO)[C@@H]3Cn4c(ccc(-c5ccncc5)c4=O)[C@H]2N3C(C)=O)c1,2.73% (inactive),-2.66%,-0.658%
CCc1nc2ccccc2c(C(=O)NCc2ccc(OC)cc2)c1C,-3.42% (inactive),-5.87%,-3.53%
CCCNC(=O)c1cc2c(c(-c3cccc(-c4ccc(F)cc4)c3)n1)[C@@H](CCO)N([S@](=O)C(C)(C)C)C2,-7.84% (inactive),-6.59%,26.4%
N#Cc1ccc(CSc2ncccn2)cc1,-4.06% (inactive),-1.11%,-0.806%
Cc1ccc(CNC(=O)CC2Sc3ccccc3NC2=O)cc1 (centres undefined),11.2% (inactive),14.1%,3.46%
CN(CCOc1ccc(CC2SC(=O)NC2=O)cc1)c1ccccn1 (centres undefined),-18.5% (active),-19.1%,5.83%
CNC[C@H]1Oc2ccc(NC(=O)NC(C)C)cc2C(=O)N(C)C[C@@H]1C,4.42% (inactive),7.25%,0.095%
Cc1nn(-c2ccccc2)c(Cl)c1/C=N/NC(=O)c1nn(C)cc1[N+](=O)[O-],-30.3% (active),4.85%,0.73%
